Experimental data: PubChem BioAssay AID1851 (National Center for Advancing Translational Sciences (NCATS), 2009)
In all, about 16,000 compounds went through this assay and about 2,600 (16%) were called active. Not shown: some 20% with an inconclusive outcome. Calls come from the whole dose curve; as a rule, active = well fitted curve in the direction sought with a large enough effect; inconclusive = small, poorly fitted or top-dose-only effect, or effect the other way; inactive = no such curve, though single readings can be large or run the other way. Only a sample is shown.

molecular target: Cytochrome P450 2D6 (Homo sapiens) (UniProt P10635); assay: Cytochrome panel assay with activity outcomes; details: recombinant CYP, pro-luciferin dealkylation, luminescence, p450-cyp2d6; series mostly up to 57.1 µM
% is set by controls: 0 for no effect and ±100 for the full control effect.

Cytochrome P450 2D6 (Homo sapiens), sequence (P10635 whole entry, looked up): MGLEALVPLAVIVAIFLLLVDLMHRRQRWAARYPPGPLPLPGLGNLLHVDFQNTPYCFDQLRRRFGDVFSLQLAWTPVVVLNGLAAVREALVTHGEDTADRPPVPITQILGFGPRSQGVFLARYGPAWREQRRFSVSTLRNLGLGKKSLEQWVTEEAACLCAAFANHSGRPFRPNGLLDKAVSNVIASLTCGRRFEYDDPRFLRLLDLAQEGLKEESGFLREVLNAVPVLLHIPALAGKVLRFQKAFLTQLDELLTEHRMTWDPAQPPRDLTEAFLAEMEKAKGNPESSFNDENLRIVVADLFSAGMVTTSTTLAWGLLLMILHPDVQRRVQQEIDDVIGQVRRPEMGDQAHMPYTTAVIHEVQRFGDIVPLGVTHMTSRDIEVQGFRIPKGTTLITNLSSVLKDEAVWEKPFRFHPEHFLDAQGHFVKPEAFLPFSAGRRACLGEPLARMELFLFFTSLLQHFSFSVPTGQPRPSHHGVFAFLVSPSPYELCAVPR

SMILES | AC50 | activity, negative = inhibition
O=C(CSCc1c(Cl)cccc1Cl)NCc1cccnc1 | 15.8 µM (active) | –
CCCCCCCOC1(c2ccccc2)OC(=O)c2ccccc21 (configuration not stated) | inactive | –
Clc1ccc(Cl)c(Nc2ccnc(SCc3ccccc3)n2)c1 | – | -0.772% [at 11.4 µM] (inactive)
CCOC(=O)c1c(NC(=O)Nc2ccccc2)sc(C)c1C | inactive | –
COc1ccc(C(=O)NNC(=O)Cc2ccc(-c3ccccc3)cc2)cc1OC | inactive | –
CC(C)NC(=O)/C(=N\O)c1ccccc1 | inactive | –
CN(C)c1ccc(-c2ccc3ncnc(-n4ccnc4)c3c2)cc1 | 20 µM (active) | –
COc1ccccc1CN1CCC2(CC1)CCN(C(C)=O)CC2 | 5.01 µM (active) | –
COC(=O)CNC(=O)/C=C/c1ccc(OC)cc1 | inactive | –
Cc1ccccc1-c1cc(C(=O)Nc2nc3c(s2)CCCC3)c2ccccc2n1 | inactive | –
CCOCCCn1cnc2c([nH]c3cc(OC)ccc32)c1=O | inactive | –
COCCNC(=O)c1onc(CSc2cccc(Cl)c2)c1C(=O)O | inactive | –
CC(=O)Oc1ccc(C(c2ccc(OC(C)=O)cc2)c2ccccn2)cc1 | inactive | –
Cc1ccc2ccccc2c1CSc1nc(N)nc2c1ncn2CC(C)C | 3.98 µM (active) | –
CC(C)(Oc1ccc([C@@H]2CC2(Cl)Cl)cc1)C(=O)O | inactive | –
COc1ccc(CCNC(=O)CC(NS(=O)(=O)c2ccc(NC(C)=O)cc2)C(C)C)cc1OC (configuration not stated) | inactive | –
Cc1ccc(OCCCC(=O)N2CCOCC2)cc1 | inactive | –
O=C(c1cnccn1)N1CCC2(CCCN(C(c3ccccc3)c3ccccc3)C2)CC1 | 10 µM (active) | –
Cc1c(CC(C)(C)C(=O)O)n(Cc2ccc(Cl)cc2)c2ccc(F)cc12 | inactive | –
CCn1c(SCC(=O)OC)nc2sc3c(c2c1=O)CCC3 | inactive | –
Cc1ccc(C(=O)NC(=S)Nc2cc(C(F)(F)F)ccc2Cl)cc1 | inactive | –
CCOC(=O)[C@H](N)/C=C(\C)CP(=O)(O)O | 2 µM (active) | –
Cc1ccc(OCC(=O)NNC(=O)C2CCN(c3ncccn3)CC2)cc1 | inactive | –
COc1ccc(S(=O)(=O)N2CCC(N3CCCCC3)CC2)cc1 | 0.316 µM (active) | –
COc1ccc(-n2c(=O)c(-c3cccc(Cl)c3)nc3cncnc32)cc1 | inactive | –
COc1ccc(NC(C)=O)cc1NC(=O)CN1CCN(CC(=O)Nc2ccccc2Cl)CC1 | inactive | –
Cc1nn(-c2ccc(F)cc2)c(Cl)c1/C=C(\CCC(=O)O)c1nc2ccccc2s1 | inactive | –
